The target in one assay is Follistatin (Homo sapiens) (UniProt P19883). The assay is described as follows: FST protein binding to printed compounds – biochemical, small-molecule microarray, 635/667 nm fluorescence, primary screen (AID 1132). The note with it: 635 nm fluorescence, higher = more signal.
Chain of Follistatin (Homo sapiens) (P19883 whole entry, looked up): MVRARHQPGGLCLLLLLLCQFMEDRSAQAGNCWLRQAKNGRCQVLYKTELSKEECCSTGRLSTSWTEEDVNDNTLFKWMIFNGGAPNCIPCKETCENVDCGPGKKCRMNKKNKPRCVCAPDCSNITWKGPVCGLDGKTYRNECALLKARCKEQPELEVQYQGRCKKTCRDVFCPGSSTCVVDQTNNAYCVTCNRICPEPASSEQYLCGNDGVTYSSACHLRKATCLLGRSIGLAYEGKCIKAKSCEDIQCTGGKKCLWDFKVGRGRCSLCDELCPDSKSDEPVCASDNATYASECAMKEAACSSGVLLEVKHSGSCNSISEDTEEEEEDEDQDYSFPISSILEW
As for `COc1ccc(C#Cc2ccc3c(c2)[C@]2(C(=O)N3)[C@H](C(=O)N3CCCCCCC3)[C@H]3C(=O)O[C@H](c4ccccc4)[C@H](c4ccccc4)N3[C@@H]2c2ccc(O)cc2)cc1`, the composite z-score amounted to 1.31.

Compound `C=C(/C(=C/C[C@H](OC(=O)c1ccncc1)c1cccc(OCCO)c1)c1cnc2ccccc2c1)C(C)C` returned a composite z-score of 1.46.

`CCCCCCCCCCC(O)C1C=CC2C(=O)N(C)C(=O)C2N1Nc1cc(OC)c(OC)c(OC)c1` (stereo not drawn) displayed a composite z-score of -0.763.

Consider `Nc1cc(Br)ccc1C(=O)O`, for which the composite z-score is 0.181.

Take `CN(C)C(=O)[C@]1(CCS(=O)(=O)c2ccccc2)N=C(c2ccc(OCCCO)cc2)O[C@@H]1c1ccccc1`: the composite z-score is 1.29.

Take `O=C1N(CCS(=O)(=O)c2ccccc2)Cc2ccccc2[C@@H]2OC(c3ccc(OCCCO)cc3)=N[C@]12CCS(=O)(=O)c1ccccc1`: the composite z-score came out at 1.41.

As for `COc1ccc([Si](C)(C)[C@H]2[C@H](CC(=O)N3Cc4ccccc4C[C@H]3CO)O[C@@]3(C(=O)N(Cc4ccc(N5C(=O)c6cccc7cccc5c67)cc4)c4ccccc43)[C@@H]2C)cc1`, the composite z-score stood at 1.07.

`COCC1=C2[C@@H](CCc3ccccc3)OB(O)C[C@@H]2[C@@H]2C(=O)N(C)C(=O)[C@@H]2C1` registered a composite z-score of 0.309.

The compound `CC(C)OC(=O)CC(=O)CC(O)c1ccc([N+](=O)[O-])cc1` (stereo not drawn) registered a composite z-score of -0.134.

`CC(C)C(=C=CC[C@@H](O)c1cccc(OCCO)c1)C[C@@H](O)c1ccccn1` showed a composite z-score of 0.484.

The compound `C=CCC(OC(C)=O)[C@@H]1[C@@H](N(Cc2cccc3ccccc23)C(=O)c2cccc3ccccc23)c2cc(OCCCO)ccc2N1C(=O)c1ccc2ccccc2c1` (stereo partly drawn) displayed a composite z-score of 1.14.

Turning to `CC(=O)N1CC(C(O)C2C=CC3C(=O)NC(=O)C3N2Nc2ccc(Cl)cc2Cl)c2ccccc21` (stereo not drawn), the composite z-score stood at 0.772.

Compound `COC(=O)[C@@]1(Cc2ccc(F)cc2)[C@H]2c3cc(C(=O)N(C)C)n(Cc4c(CO)[nH]cc(C)c4=O)c3C[C@H]2CN1C(=O)c1ccccc1` showed a composite z-score of -0.198.

In turn, `CC(C)[C@H]1NC(=O)[C@@]23C(=O)N[C@@H](Cc4ccccc4)C2[C@H](C)[C@@]2(C)O[C@H]2C3/C=C/CCC/C=C/CNC(=O)[C@H](Cc2ccccc2)NC1=O` (stereo partly drawn) returned a composite z-score of 0.283.

In turn, `CCOC(=O)C[C@H]1[C@H](OC(=O)c2ccccc2-c2ccccc2)[C@@H](NC(=O)c2ccccc2)c2cc(OCCCO)ccc2N1C(=O)c1ccccc1` returned a composite z-score of 0.378.

`COC(=O)[C@@]1(Cc2ccccc2CN=[N+]=[N-])N=C(c2ccc(OCCCO)cc2)O[C@H]1c1ccccc1` displayed a composite z-score of 1.21.

The compound `C=C(COC)C(=O)CC[C@@H](OC(=O)c1cccnc1)c1ccccc1OCCO` came in with a composite z-score of 0.974.

Consider `CC1CC/C=C\[C@H]2OC34C=CCN(CCN5CCOCC5)C(=O)[C@H]3N(C(C)CO)C(=O)[C@@H]4C2C(=O)O1` (stereo partly drawn), for which the composite z-score is 0.446.

Take `[N-]=[N+]=NCc1ccccc1[C@H]1OC(c2ccc(OCCCO)cc2)=N[C@@]1(CCS(=O)(=O)c1ccccc1)C(=O)NCc1ccccc1`: the composite z-score was 1.36.

With `COc1ccc([Si](C)(C)[C@H]2[C@H](CCO)O[C@@]3(C(=O)N(Cc4ccc(N5C(=O)c6ccccc6Oc6ccccc65)cc4)c4ccccc43)[C@@H]2C)cc1`, the composite z-score was -1.14.

As for `O=C(NCC(O)CO)[C@@]1(CCS(=O)(=O)c2ccccc2)COC(c2ccc(OCCCO)cc2)=N1` (stereo partly drawn), the composite z-score amounted to 1.36.

`C=CCC(OC(C)=O)[C@@H]1[C@@H](N(Cc2cccc3ccccc23)C(=O)Cc2ccc(F)cc2)c2cc(OCCCO)ccc2N1C(=O)c1ccc(-c2ccccc2)cc1` (stereo partly drawn) yielded a composite z-score of -0.0679.

The compound `C=CCNC(=O)[C@@H]1[C@H]2C(=O)O[C@H](c3ccccc3)[C@H](c3ccccc3)N2[C@H](c2ccc(O)cc2)[C@@]12C(=O)N(C(=O)OCCOC)c1ccc(C#CCCO)cc12` registered a composite z-score of 1.19.

In the case of `C=CCNC(=O)[C@@H]1[C@H]2C(=O)O[C@H](c3ccccc3)[C@H](c3ccccc3)N2[C@H](c2ccc(OCCO)cc2)[C@@]12C(=O)N(C(=O)OCCOC)c1ccc(C#CCCO)cc12`, the composite z-score came out at 1.33.

`C=CCOC(=O)[C@H]1[C@@H]2C(=O)O[C@@H](c3ccccc3)[C@@H](c3ccccc3)N2[C@@H](c2ccc(OCCOC(=O)[C@H]3C[C@H]4C(=O)N[C@@H](CCCCNC(C)=O)C(=O)N4[C@H]3c3cccc(OCCO)c3)cc2)[C@]12C(=O)Nc1ccc(I)cc12`: the composite z-score is 1.3.

With `COCCOC(=O)N1C(=O)[C@@]2(c3cc(C#CC4=CCCCC4)ccc31)[C@H](c1ccc(O)cc1)N1[C@H](c3ccccc3)[C@H](c3ccccc3)OC(=O)[C@H]1[C@@H]2C(=O)NC[C@H](O)c1ccccc1`, the composite z-score stood at 1.22.

For `CN1C(=O)C2C=CC(C(O)c3ccc(I)cc3)N(Nc3ccccc3)C2C1=O` (stereo not drawn), the composite z-score is 1.19.

The target in a further assay is Fibroblast growth factor 2 (Homo sapiens) (UniProt P09038). Nature of the assay: basic fibroblast growth factor binding to printed compounds – biochemical, small-molecule microarray, 635/667 nm fluorescence, primary screen (AID 1133). Particulars: FGF2, fluorescence 635/667, higher = more signal.
Chain of Fibroblast growth factor 2 (Homo sapiens) (P09038 whole entry, looked up): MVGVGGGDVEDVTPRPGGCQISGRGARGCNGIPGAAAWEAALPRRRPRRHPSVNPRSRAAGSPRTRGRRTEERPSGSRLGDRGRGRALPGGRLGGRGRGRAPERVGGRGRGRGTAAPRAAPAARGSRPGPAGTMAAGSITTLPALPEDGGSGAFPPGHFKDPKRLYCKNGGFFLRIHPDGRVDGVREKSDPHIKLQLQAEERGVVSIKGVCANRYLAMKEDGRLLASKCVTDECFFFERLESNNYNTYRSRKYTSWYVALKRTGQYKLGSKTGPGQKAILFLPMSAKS
Compound `CN(C)C(=O)[C@@]1(Cc2ccccc2)COC(c2ccc(OCCCO)cc2)=N1` displayed a composite z-score of -0.0827.

As for `CO[C@H]1O[C@H](CO)[C@@H](OC(=O)CCc2ccccc2)[C@H](OC(=O)c2cc3ccccc3[nH]2)[C@H]1OC(=O)c1cc2ccccc2[nH]1`, the composite z-score is 1.31.

`CN1C(=O)C2C=CC(C(O)c3cc(C(F)(F)F)cc(C(F)(F)F)c3)N(Nc3ccccc3)C2C1=O` (stereo not drawn) came in with a composite z-score of -0.419.

`COCCOC(=O)N1C(=O)[C@@]2(c3cc(C#CCCO)ccc31)[C@H](C(N)=O)[C@H]1C(=O)O[C@H](c3ccccc3)[C@H](c3ccccc3)N1[C@@H]2c1ccc(OCCO)cc1` came in with a composite z-score of 0.805.

`COCCOC(=O)N1C(=O)[C@@]2(c3cc(C#Cc4ccc(OC)cc4)ccc31)[C@H](C(=O)NC[C@H](O)c1ccccc1)[C@H]1C(=O)O[C@H](c3ccccc3)[C@H](c3ccccc3)N1[C@@H]2c1ccc(OCCO)cc1` displayed a composite z-score of 1.01.

On to `COCCOC(=O)N1C(=O)[C@@]2(c3cc(C#CCNC(N)=O)ccc31)[C@H](c1ccc(OCCO)cc1)N1[C@H](c3ccccc3)[C@H](c3ccccc3)OC(=O)[C@H]1[C@@H]2C(N)=O`, for which the composite z-score was 0.258.

The compound `CC(=O)NCCCC[C@@H]1NC(=O)[C@H]2C[C@@H](C(=O)NCCCCCNC(=O)CS)[C@@H](c3cccc(OCCO)c3)N2C1=O` registered a composite z-score of 1.6.

In turn, `O=C1O[C@H](c2ccccc2)[C@H](c2ccccc2)N2[C@H]1[C@@H](C(=O)N1CCCCCCC1)[C@]1(C(=O)Nc3ccc(C#CC4(O)CCCCCC4)cc31)[C@H]2c1ccccc1OCCO` returned a composite z-score of 0.121.

`COCCCNC(=O)[C@@]1(c2ccc([N+](=O)[O-])cc2)CC(=O)N(CC23CC4CC(CC(C4)C2)C3)[C@@H]1c1ccc(CO)cc1I` showed a composite z-score of 0.614.

`COc1ccc(C#Cc2ccc3c(c2)[C@]2(C(=O)N3)[C@H](C(=O)N3CCCCCCC3)[C@H]3C(=O)O[C@H](c4ccccc4)[C@H](c4ccccc4)N3[C@@H]2c2ccc(O)cc2)cc1`: the composite z-score was found to be 0.709.

`C=C(/C(=C/C[C@H](OC(=O)c1ccncc1)c1cccc(OCCO)c1)c1cnc2ccccc2c1)C(C)C` showed a composite z-score of 1.85.

Compound `CCCCCCCCCCC(O)C1C=CC2C(=O)N(C)C(=O)C2N1Nc1cc(OC)c(OC)c(OC)c1` (stereo not drawn) gave a composite z-score of -1.44.

`Nc1cc(Br)ccc1C(=O)O` showed a composite z-score of 0.372.

`CN(C)C(=O)[C@]1(CCS(=O)(=O)c2ccccc2)N=C(c2ccc(OCCCO)cc2)O[C@@H]1c1ccccc1`: the composite z-score turned out to be 0.345.

In the case of `O=C1N(CCS(=O)(=O)c2ccccc2)Cc2ccccc2[C@@H]2OC(c3ccc(OCCCO)cc3)=N[C@]12CCS(=O)(=O)c1ccccc1`, the composite z-score came to 1.7.

Turning to `COc1ccc([Si](C)(C)[C@H]2[C@H](CC(=O)N3Cc4ccccc4C[C@H]3CO)O[C@@]3(C(=O)N(Cc4ccc(N5C(=O)c6cccc7cccc5c67)cc4)c4ccccc43)[C@@H]2C)cc1`, the composite z-score came out at 1.37.

Regarding `COCC1=C2[C@@H](CCc3ccccc3)OB(O)C[C@@H]2[C@@H]2C(=O)N(C)C(=O)[C@@H]2C1`, the composite z-score is 0.833.

The compound `CC(C)OC(=O)CC(=O)CC(O)c1ccc([N+](=O)[O-])cc1` (stereo not drawn) had a composite z-score of -0.404.

Compound `CC(C)C(=C=CC[C@@H](O)c1cccc(OCCO)c1)C[C@@H](O)c1ccccn1` displayed a composite z-score of -0.0241.

The compound `C=CCC(OC(C)=O)[C@@H]1[C@@H](N(Cc2cccc3ccccc23)C(=O)c2cccc3ccccc23)c2cc(OCCCO)ccc2N1C(=O)c1ccc2ccccc2c1` (stereo partly drawn) showed a composite z-score of 0.061.

In the case of `CC(=O)N1CC(C(O)C2C=CC3C(=O)NC(=O)C3N2Nc2ccc(Cl)cc2Cl)c2ccccc21` (stereo not drawn), the composite z-score was -0.0113.

Compound `COC(=O)[C@@]1(Cc2ccc(F)cc2)[C@H]2c3cc(C(=O)N(C)C)n(Cc4c(CO)[nH]cc(C)c4=O)c3C[C@H]2CN1C(=O)c1ccccc1` gave a composite z-score of -0.197.

`CC(C)[C@H]1NC(=O)[C@@]23C(=O)N[C@@H](Cc4ccccc4)C2[C@H](C)[C@@]2(C)O[C@H]2C3/C=C/CCC/C=C/CNC(=O)[C@H](Cc2ccccc2)NC1=O` (stereo partly drawn): the composite z-score is -0.0659.

The compound `CCOC(=O)C[C@H]1[C@H](OC(=O)c2ccccc2-c2ccccc2)[C@@H](NC(=O)c2ccccc2)c2cc(OCCCO)ccc2N1C(=O)c1ccccc1` came in with a composite z-score of 0.673.

Compound `COC(=O)[C@@]1(Cc2ccccc2CN=[N+]=[N-])N=C(c2ccc(OCCCO)cc2)O[C@H]1c1ccccc1` came in with a composite z-score of 0.255.

Consider `C=C(COC)C(=O)CC[C@@H](OC(=O)c1cccnc1)c1ccccc1OCCO`, for which the composite z-score came out at 1.

On to `CC1CC/C=C\[C@H]2OC34C=CCN(CCN5CCOCC5)C(=O)[C@H]3N(C(C)CO)C(=O)[C@@H]4C2C(=O)O1` (stereo partly drawn), for which the composite z-score was -0.439.

Consider `[N-]=[N+]=NCc1ccccc1[C@H]1OC(c2ccc(OCCCO)cc2)=N[C@@]1(CCS(=O)(=O)c1ccccc1)C(=O)NCc1ccccc1`, for which the composite z-score came to 0.623.

Compound `COc1ccc([Si](C)(C)[C@H]2[C@H](CCO)O[C@@]3(C(=O)N(Cc4ccc(N5C(=O)c6ccccc6Oc6ccccc65)cc4)c4ccccc43)[C@@H]2C)cc1` registered a composite z-score of -0.968.

On to `O=C(NCC(O)CO)[C@@]1(CCS(=O)(=O)c2ccccc2)COC(c2ccc(OCCCO)cc2)=N1` (stereo partly drawn), for which the composite z-score is 1.28.

In the case of `C=CCC(OC(C)=O)[C@@H]1[C@@H](N(Cc2cccc3ccccc23)C(=O)Cc2ccc(F)cc2)c2cc(OCCCO)ccc2N1C(=O)c1ccc(-c2ccccc2)cc1` (stereo partly drawn), the composite z-score worked out at 0.292.

Values taken from PubChem BioAssay.
